Molecules are shown by their SMILES. Calls of active or inactive are those of the source.

Results on ten compounds are retold here after PubChem BioAssay.

Assay [1] is described as follows: optical density shifts of acrAB sulA E. coli – strain DRC41, OD650, 48 h, E. coli filamentation inducer project, primary screen (AID 1152).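 Note: E. coli MC1000 strain DRC41 lacking acrAB efflux pump and sulA.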 The note with it: higher = more signal, called active from +8 up or from −8 down.
A short description of assay [2]: probe aLefty1 binding on compound microarray – biochemical, small-molecule microarray, 635/667 nm fluorescence, primary screen (AID 1153).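 Note: score merges spot fluorescence with signal-to-noise ratio from the scanned slide images.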 Conditions: higher = more signal.
Assay [3] can be described thus: plasmodial surface anion channel blockers, osmotic lysis – cell-based, P. falciparum Indochina, OD700, 1 h, primary screen (AID 1154). Conditions: P. falciparum Indochina infected RBC osmotic lysis, higher = more signal, called active from +8 up or from −8 down.
Assay [4] can be described thus: plasmodial surface anion channel blockers, osmotic lysis – cell-based, P. falciparum Indochina, OD700, 2 h, primary screen (AID 1155).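 Note: lysis reports solute entry through the parasite surface anion channel PSAC.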 The note with it: P. falciparum Indochina infected erythrocytes, higher = more signal, called active from +8 up or from −8 down.
Assay [5] is described as follows: changes in parasitized red cell lysis, either direction – P. falciparum Indochina, OD700, 3 h, PSAC antagonist project, primary screen (AID 1156). The note with it: P. falciparum-infected erythrocytes, osmotic lysis, higher = more signal, called active from +8 up or from −8 down.
Assay [6] can be described thus: plasmodial surface anion channel blockers, osmotic lysis – cell-based, P. falciparum Indochina, OD700, 18 h, primary screen (AID 1157). Conditions: P. falciparum Indochina infected erythrocytes, osmotic lysis OD700, 18 h; higher = more signal, called active from +8 up or from −8 down.
A short description of assay [7]: S6 kinase pathway phospho-S6 level changes – cell-based, A549, cytoblot, luminescence, serum-stimulated, primary screen (AID 1158).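 Note: serum-stimulated A549 lung adenocarcinoma cells; signal is phosphorylated S6 detected by cytoblot immunostaining with HRP secondary.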 Conditions: 5 h, higher = more signal.
Assay [8] concerns the target NADPH oxidase 2 (Homo sapiens) (UniProt P04839). Description: compounds shifting NOX2 Amplex Red fluorescence – cell-based, HEK293-NOX2, PMA-stimulated, NOX inhibitor project, primary screen (AID 1159). Note: test concentration not given here. The note with it: 45 min, higher = more signal, called active from +8 up or from −8 down.
The target of assay [9] is NADPH oxidase 4 (Homo sapiens) (UniProt Q9NPH5). Nature of the assay: compounds shifting NOX4 Amplex Red fluorescence – cell-based, HEK293-NOX4, tetracycline-induced, NOX inhibitor project, primary screen (AID 1160). The note with it: HEK293-NOX4, Amplex Red H2O2 fluorescence, 45 min; higher = more signal, called active from +8 up or from −8 down.
The target in assay [10] is NADPH oxidase 5 (Homo sapiens) (UniProt Q96PH1). Nature of the assay: compounds shifting NOX5 Amplex Red fluorescence – cell-based, HEK293-NOX5, NOX inhibitor project, primary screen (AID 1161). The note with it: HEK293-NOX5, ionomycin, 45 min, higher = more signal.
Chain of NADPH oxidase 5 (Homo sapiens) (Q96PH1 whole entry, looked up): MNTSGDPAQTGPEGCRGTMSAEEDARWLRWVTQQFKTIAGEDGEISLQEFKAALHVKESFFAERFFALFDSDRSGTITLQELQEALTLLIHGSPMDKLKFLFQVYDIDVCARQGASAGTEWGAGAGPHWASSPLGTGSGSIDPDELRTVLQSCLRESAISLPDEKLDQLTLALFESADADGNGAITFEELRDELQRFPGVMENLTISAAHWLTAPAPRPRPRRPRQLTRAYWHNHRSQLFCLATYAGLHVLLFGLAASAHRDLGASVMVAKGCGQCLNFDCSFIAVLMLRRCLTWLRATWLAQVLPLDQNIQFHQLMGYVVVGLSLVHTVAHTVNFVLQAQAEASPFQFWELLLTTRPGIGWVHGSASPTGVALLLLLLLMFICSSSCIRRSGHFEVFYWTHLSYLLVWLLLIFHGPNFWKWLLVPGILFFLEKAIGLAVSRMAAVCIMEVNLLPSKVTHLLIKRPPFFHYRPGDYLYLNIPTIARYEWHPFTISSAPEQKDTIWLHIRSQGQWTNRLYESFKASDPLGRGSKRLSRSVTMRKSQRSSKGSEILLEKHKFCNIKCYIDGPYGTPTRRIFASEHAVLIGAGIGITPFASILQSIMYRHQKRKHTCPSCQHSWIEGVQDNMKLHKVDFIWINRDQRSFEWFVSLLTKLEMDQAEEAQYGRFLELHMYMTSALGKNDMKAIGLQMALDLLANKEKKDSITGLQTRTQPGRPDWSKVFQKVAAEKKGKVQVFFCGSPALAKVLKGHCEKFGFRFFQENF

Chain of NADPH oxidase 4 (Homo sapiens) (Q9NPH5 whole entry, looked up): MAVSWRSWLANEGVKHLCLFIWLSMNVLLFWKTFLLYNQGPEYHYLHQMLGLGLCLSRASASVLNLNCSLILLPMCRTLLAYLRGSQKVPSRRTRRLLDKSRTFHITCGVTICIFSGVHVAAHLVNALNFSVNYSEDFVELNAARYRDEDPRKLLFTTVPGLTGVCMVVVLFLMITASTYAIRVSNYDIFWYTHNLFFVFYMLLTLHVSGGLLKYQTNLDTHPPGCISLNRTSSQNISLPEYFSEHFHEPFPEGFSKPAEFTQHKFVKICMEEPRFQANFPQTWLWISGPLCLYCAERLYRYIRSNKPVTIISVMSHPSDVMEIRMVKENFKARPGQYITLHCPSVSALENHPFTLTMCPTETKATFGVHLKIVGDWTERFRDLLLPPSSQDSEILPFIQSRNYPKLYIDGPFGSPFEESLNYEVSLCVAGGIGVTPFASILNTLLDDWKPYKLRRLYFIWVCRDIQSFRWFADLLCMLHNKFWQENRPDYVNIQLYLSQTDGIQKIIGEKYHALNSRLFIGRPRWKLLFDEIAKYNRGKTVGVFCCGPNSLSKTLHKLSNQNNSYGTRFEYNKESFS
Chain of NADPH oxidase 2 (Homo sapiens) (P04839 whole entry, looked up): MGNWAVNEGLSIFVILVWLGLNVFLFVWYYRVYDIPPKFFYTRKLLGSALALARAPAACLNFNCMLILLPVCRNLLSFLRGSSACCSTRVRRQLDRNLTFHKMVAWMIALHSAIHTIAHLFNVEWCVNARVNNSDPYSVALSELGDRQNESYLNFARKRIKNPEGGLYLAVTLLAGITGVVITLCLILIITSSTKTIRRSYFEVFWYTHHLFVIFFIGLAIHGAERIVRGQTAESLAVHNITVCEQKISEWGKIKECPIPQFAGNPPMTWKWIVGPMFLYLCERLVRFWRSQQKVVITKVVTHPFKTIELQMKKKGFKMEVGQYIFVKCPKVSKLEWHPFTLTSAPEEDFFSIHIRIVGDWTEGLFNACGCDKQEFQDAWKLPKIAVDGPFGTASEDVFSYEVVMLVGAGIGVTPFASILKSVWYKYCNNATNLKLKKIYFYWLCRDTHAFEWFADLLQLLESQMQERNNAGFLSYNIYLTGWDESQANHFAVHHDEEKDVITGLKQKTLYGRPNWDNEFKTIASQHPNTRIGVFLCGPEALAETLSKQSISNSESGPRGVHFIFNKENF

As for `CC(C)(C)N1CC=CC23O[C@@H]4C=CCOC(=O)[C@@H]4[C@H]2C(=O)N(CCCCCCO)[C@@H]3C1=O` (stereo not given in full), the z-score in [1] is -0.348 (inactive); in assay [3], 1.69 (inactive); in [4], 0.127 (inactive); in [5], 0.935 (inactive); in [6], 0.381 (inactive); in [7], -0.613. For the same compound, the values for the z-score in assay [8], in assay [9] and in assay [10] were 0.959 (inactive), -0.503 (inactive) and 1.47, respectively. Also, in assay [2], the composite z-score is -0.108.

With `C[C@@H]1NC(=O)[C@@]23C(=O)N[C@@H](Cc4ccccc4)C2[C@H](C)[C@@]2(C)O[C@H]2C3/C=C/C/C=C\CNC(=O)[C@@H]2CCCN2C1=O` (stereo not given in full), the z-score in assay [1] was -0.906 (inactive); in assay [3], 0.518 (inactive); in assay [4], -0.0429 (inactive); in assay [5], -1.12 (inactive); in assay [6] it was -0.161 (inactive); in assay [7], 0.0613. Moreover, the z-score in [8] is -0.0487 (inactive); in assay [9], 0.581 (inactive); in assay [10] it was -2.64. In assay [2], the composite z-score is -0.147.

As for `O=C1OCCC/C=C\[C@H]2OC34C=CCN(CCN5CCOCC5)C(=O)[C@H]3N(CCCCCCO)C(=O)[C@@H]4C12` (stereo not given in full), the z-score was 1.76 (inactive) in assay [1]; 3.78 (inactive) in assay [3]; -0.652 (inactive) in [4]; 0.752 (inactive) in assay [5]; -0.774 (inactive) in assay [6]; 1.66 in assay [7]. Moreover, the z-score in assay [8] is 0.752 (inactive); in assay [9] it was -0.153 (inactive); in assay [10], 1.9. The compound also returned a composite z-score in [2] of 0.369.

In the case of `O=C1O[C@@H](c2ccccc2)[C@@H](c2ccccc2)N2[C@@H](c3ccc(OCCO)cc3)[C@]3(C(=O)Nc4ccccc43)[C@@H](C(=O)O)[C@H]12`, the z-score in assay [1] is 0.635 (inactive); in assay [3], 7.13 (inactive); in assay [4], -1.02 (inactive); in [5], -0.202 (inactive); in [6], -1.62 (inactive); in assay [7], 1.52. Further, the z-score in assay [8] is 0.262 (inactive); in assay [9] it was -0.444 (inactive); in assay [10], -0.985. Moreover, in [2], the composite z-score was 1.46.

`C=CCC(OC(C)=O)[C@@H]1[C@@H](N(Cc2ccc(-c3cccc(C(F)(F)F)c3)o2)C(=O)c2ccc(-c3ccccc3)cc2)c2cc(OCCCO)ccc2N1C(=O)c1ccc2ccccc2n1` (stereo not given in full): the z-score is -0.662 (inactive) in assay [1]; 0.394 (inactive) in assay [3]; -0.262 (inactive) in [4]; 0.0785 (inactive) in assay [5]; 0.188 (inactive) in [6]; 1.02 in [7]. The z-score in assay [8] was -1.73 (inactive); in assay [9], -1.3 (inactive); in [10] it was -0.764. For the same compound, the composite z-score in [2] was -0.0501.

Consider `COC(=O)c1cn(C[C@@H](Cc2ccccc2)NC(=O)N[C@H](CO)CCc2oc(C(C)=O)c(C(=O)OC)c2C(=O)OC)nn1`, for which the z-score in assay [1] was 0.555 (inactive); in [3], 14.3 (active); in [4] it was 2.29 (inactive); in assay [5], 1.08 (inactive); in assay [6] it was 0.872 (inactive); in [7], 0.419. For the same compound, the z-score in [8] was 0.744 (inactive); in assay [9], 1.01 (inactive); in assay [10], 1.84. This compound returned a composite z-score in [2] of 0.238.

On to `COC(=O)[C@@]1(Cc2ccc(F)cc2)[C@H]2c3cc(C(=O)N4CCCC4)n(CCN4CNCC4=O)c3C[C@H]2CN1C(=O)c1ccccc1`, for which the z-score is -1.59 (inactive) in [1]; 1.85 (inactive) in [3]; 0.811 (inactive) in [4]; 2.24 (inactive) in assay [5]; 0.937 (inactive) in assay [6]; 1 in [7]. Also, the results for the z-score in assay [8], in assay [9] and in assay [10] were 0.821 (inactive), -0.489 (inactive) and -5.26, respectively. This compound also yielded a composite z-score in [2] of 0.497.

For the compound `COc1ccc(-c2nc(-c3ccccc3)c3c(c2C)CO[Si]3(C(C)C)C(C)C)cn1`, the z-score in [1] is -1.41 (inactive); in assay [3], 0.574 (inactive); in assay [4] it was -0.0994 (inactive); in assay [5] it was -0.566 (inactive); in assay [6] it was -0.278 (inactive); in assay [7], -0.0095. Besides, the z-score was -0.783 (inactive) in assay [8], 0.386 (inactive) in assay [9] and -1.54 in [10]. Also, the composite z-score in [2] was 0.0816.

In the case of `C[N+](C)(C)CCCC[C@@H]1NC(=O)[C@H]2C[C@@H](C(=O)NCCCCCCN)[C@@H](c3ccc(O)cc3)N2C1=O`, the z-score in [1] is 0.429 (inactive); in [3], 0.625 (inactive); in [4] it was 0.328 (inactive); in assay [5] it was -2.08 (inactive); in [6], 0.326 (inactive); in assay [7], 0.191. For the same compound, the z-score in assay [8] is 0.00341 (inactive); in [9], -1.73 (inactive); in assay [10], 0.273. The compound further returned a composite z-score in [2] of 0.284.

Turning to `COCCOC(=O)N1C(=O)[C@@]2(c3cc(C#Cc4ccc(OC)cc4)ccc31)[C@H](c1ccc(O)cc1)N1[C@H](c3ccccc3)[C@H](c3ccccc3)OC(=O)[C@H]1[C@@H]2C(=O)N1CCCCCCC1`, the z-score in assay [1] is -0.329 (inactive); in [3], 0.0963 (inactive); in assay [4], 0.0379 (inactive); in [5] it was -1.3 (inactive); in assay [6], -0.0483 (inactive); in assay [7], -0.307. The z-score in assay [8] was 0.877 (inactive); in assay [9] it was 0.482 (inactive); in assay [10], 0.391. The compound also registered a composite z-score in [2] of 2.12.
